# Source: PubChem BioAssay (National Center for Advancing Translational Sciences (NCATS))
# ERK AVP inh: qHTS Assay for Inhibitors of the ERK Signaling Pathway using a Homogeneous Screening Assay. HEK293-V1b, vasopressin-stimulated pERK AlphaScreen. Potency, µM (top dose mostly 57.5 µM), inactives show top-dose activity, negative = inhibition, actives largely listed as inhibitors. 0.99% of 72,000 active. AID 995, 2007; also: potency is read from the fitted curve at half-maximal effect; % is scaled to controls: 0 for no effect and ±100 for the full control effect; nearly all actives have a fitted effect of over 55% in size
#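 HEK293 cells stably expressing V1b receptor, seeded overnight in 1% FBS, were treated with compounds for 30 min at 37C, then stimulated 5 min with 25 nM vasopressin; phospho-ERK read by AlphaScreen SureFire after lysis.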
# PK Bst: Pyruvate Kinase; 1.2% of 51,000 active; purified pyruvate kinase, luminescence ATP production; ribose 5-phosphate activator present at AC10; Potency, µM; in the data active = potency below about 11 µM; inconclusive = mostly about 12 µM to 25 µM;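 the screen sought inhibitors and activators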;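 also: potency is read from the fitted curve at half-maximal effect; scaled between full activation by ribose 5 phosphate and full inhibition by luteolin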
# FLuc inh: qHTS Assay for Inhibitors of Firefly Luciferase; Potency, µM (titrated, usually from 57.1 µM), for the others: top-dose activity change, negative = inhibition, usual class: inhibitors; AID 411, 2009; 2.2% of 72,000 active; purified firefly luciferase, luminescence, 8 min; also: potency is read from the fitted curve at half-maximal effect; % is scaled to controls: 0 for no effect and ±100 for the full control effect; nearly all actives have a fitted effect of over 40% in size
#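 Here, luciferase activity is measured as luminescence following an 8 min room-temperature reaction at 10 uM ATP, pH 7.2. Every library sample is titrated.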
# GBA activity: Glucocerebrosidase | purified enzyme, resorufin glucoside fluorescence (screen aimed at inhibitors), 20 min | Potency, µM | 1.1% of 48,000 active | AID 360, 2006; in the data active = potency below about 15 µM; inconclusive = mostly about 16 µM to 33 µM;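 also: potency is read from the fitted curve at half-maximal effect; the screen sought inhibitors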
#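 Wild-type enzyme at 0.2 nM final in 50mM citric acid/KH2PO4, 10mM sodium taurocholate, 0.01% tween-20, pH 5.9, with resorufin beta-D-glucopyranoside at 30 uM final. Compounds titrated, 20 min at RT, red fluorescence read; AC50 from titration.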
# HEK293 cAMP cs: qHTS Assay for Agonists of the Thyroid Stimulating Hormone Receptor: Activators of Intracellular cAMP Concentrations in Parental HEK 293. Potency, µM (top dose mostly 57.1 µM), for the others: at the top dose activation, actives largely listed as activators. parental HEK293 CNG cAMP sensor, membrane potential fluorescence. 2.5% of 73,000 active; also: potency is read from the fitted curve at half-maximal effect; % of control where 0% means no effect; nearly all actives have a fitted effect of over 55% in size
#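 Parental HEK 293 cells stably expressing a modified CNG channel (no TSHR) report cAMP rise as membrane depolarization. Membrane potential dye with 100 uM RO 20-1724 was loaded for 60 min at room temperature, then compound added for 30 min; fluorescence read at 590 nm.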
# TSHR agonist: qHTS Assay for Agonists of the Thyroid Stimulating Hormone Receptor; Thyrotropin receptor (Homo sapiens), P16473; HEK293-CNG-TSHR cells (CNG channel as cAMP sensor), membrane potential dye, cAMP; Potency, µM (top dose mostly 57.1 µM), for the others: at the top dose activation, hits mostly activators; 0.48% of 73,000 active; AID 926, 2007; active = well fitted activation curve with a large enough effect in the main read-out, with a control signal flat, not every such curve was filed as active; inconclusive = small, poorly fitted or top-dose-only effect, or a change in a side signal; inactive = no such curve, though single readings can be large or run the other way; % of control where 0% means no effect;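 also: the control signal comes from parental cells without the receptor; potency is read from the fitted curve at half-maximal effect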
#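 HEK 293 cells stably expressing TSHR and a modified CNG channel, with CNG-only parental cells as counterscreen, were preloaded 60 min at room temperature with membrane potential dye containing 100 uM RO 20-1724. Compound exposure was 30 min, and depolarization was read as fluorescence at 590 nm.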
# parental cAMP: Confirmation Concentration-Response Assay for Agonists of the Thyroid Stimulating Hormone Receptor: Activators of Intracellular cAMP Concentrations in Parental HEK 293 | shares compounds with TSHR agonist | parental HEK293 CNG biosensor, cAMP membrane potential fluorescence | activity change, negative = inhibition, % at 32.9 µM | 150 tested, under 10 active
# * = called active by the depositor; ? = inconclusive; . = not tested or not shown; [ ] = another dose, or the depositor's remark. Most compounds without a hit are left out; they make up all but 6.1% or so of the library. Unless noted, calls follow the shape of the dose curve; as a rule, active = well fitted curve in the direction sought with a large enough effect; inconclusive = small, poorly fitted or top-dose-only effect, or another doubt; inactive = no such curve, though single readings can be large; an effect the other way counts as inactive or inconclusive.
SMILES,ERK AVP inh,PK Bst,FLuc inh,GBA activity,HEK293 cAMP cs,TSHR agonist,parental cAMP
Cc1cccc(NC(=O)CSc2nnc(-c3ccccc3)n2N)c1C,5%,>57,3%,>77,-13%,3%[11.4 µM],-2[25.6 µM]
O=C(CN(Cc1ccccc1Cl)C(=O)Cn1nnc(-c2cccs2)n1)NCC1CCCO1 (stereo not given),10%,.,-1%,.,12%,6.3µM*,9
CC1CCC(C(=O)O)NC1c1ccc(C#CCN(C)C)cc1 (stereo not given),1%[11.5 µM],.,.,.,-4%[11.4 µM],-2%[11.4 µM],.
CC(C)CO/N=C1/C[C@@H](O)[C@@H](O)[C@@H]2[C@@H]3C(=O)N([C@@H](C)c4ccccc4)C(=O)[C@H]3CC[C@@H]12,7%[11.5 µM],.,-1%[11.4 µM],.,-9%[11.4 µM],-4%[11.4 µM],.
Cc1onc(-c2ccccc2Cl)c1C(=O)Nc1ccc(-n2nncc2-c2ccco2)cc1,-10%,>57,3%,>77,-6%,6.3µM*,-3
CN(Cc1ccco1)C(=O)Cn1c(=O)oc2cc(S(=O)(=O)NCc3ccccc3)ccc21,19%,.,1%,.,12%,25µM*,-4
COC(=O)C1=C(C)NC(=O)NC1c1cn(-c2ccccc2)nc1-c1cccs1 (stereo not given),-12%,>57,-2%,>77,13%,25µM*,5
c1ccc(-n2cnc3cc(NCc4ccncc4)ccc32)cc1,?,.,-21%,>77,-1%,-8%,1[25.6 µM]
COc1cccc(C2CC(c3ccccc3OC)n3nc(N)nc3N2)c1 (stereo not given),-12%,.,-5%,.,8%,5%,6[25.6 µM]
